# Results: paper PMC11062922 (Nature Chemical Biology, 2023)
# Where two headings read alike, the source gives them in different places.
# Legend:
# Parameters in all cases: species or system human, MV4-11 + K-562 + COLO205 + SK-N-BE2 + OVCAR-8
# ADRBK1 = conditions: read-out: apparent Kd, n = 1
# CLK3 = conditions: read-out: apparent Kd; compound concentrations: 100 nM and 1000 nM (sheet 'Samples'), CATDS: 0.62903265036008305; n = 1
# AURKB = conditions: read-out: apparent Kd; compound concentrations: 100 nM and 1000 nM (sheet 'Samples'), CATDS: 4.53976270719329E-2; n = 1
# CDC42BPA = conditions: read-out: apparent Kd; compound concentrations: 100 nM and 1000 nM (sheet 'Samples'), CATDS: 4.6703340399090902E-2; n = 1
# CDC42BPB = conditions: read-out: apparent Kd; compound concentrations: 100 nM and 1000 nM (sheet 'Samples'), CATDS: 8.1718607262500007E-2; n = 1
# CDC42BPG = conditions: read-out: apparent Kd; compound concentrations: 100 nM and 1000 nM (sheet 'Samples'), CATDS: 0.122976821527932; n = 1
# MELK = conditions: read-out: apparent Kd; compound concentrations: 100 nM and 1000 nM (sheet 'Samples'), CATDS: 4.0337872556692203E-2; n = 1
# PKN1 = conditions: read-out: apparent Kd; compound concentrations: 100 nM and 1000 nM (sheet 'Samples'), CATDS: 5.5828153237378199E-2; n = 1
# PRKACA = conditions: read-out: apparent Kd; compound concentrations: 100 nM and 1000 nM (sheet 'Samples'), CATDS: 0.15364930572584601; n = 1
# PRKACB = conditions: read-out: apparent Kd; compound concentrations: 100 nM and 1000 nM (sheet 'Samples'), CATDS: 8.6308392593060404E-2; n = 1
# PRKG1 = conditions: read-out: apparent Kd; compound concentrations: 100 nM and 1000 nM (sheet 'Samples'), CATDS: 0.45709294819491503; n = 1
# PRKX;PRKY = conditions: read-out: apparent Kd; compound concentrations: 100 nM and 1000 nM (sheet 'Samples'), CATDS: 6.11631694313804E-2; n = 1
# ROCK1 = conditions: read-out: apparent Kd; compound concentrations: 100 nM and 1000 nM (sheet 'Samples'), CATDS: 0.130780563846252; n = 1
# ROCK2 = conditions: read-out: apparent Kd; compound concentrations: 100 nM and 1000 nM (sheet 'Samples'), CATDS: 0.120469396164387; n = 1
# RPS6KA5 = conditions: read-out: apparent Kd; compound concentrations: 100 nM and 1000 nM (sheet 'Samples'), CATDS: 4.3322192000587102E-2; n = 1
# RPS6KB1 = conditions: read-out: apparent Kd; compound concentrations: 100 nM and 1000 nM (sheet 'Samples'), CATDS: 4.8981649950923703E-2; n = 1
# ADCK3 = conditions: read-out: apparent Kd; compound concentrations: 100 nM and 1000 nM (sheet 'Samples'), CATDS: 0.21121986416857899; n = 1
# RIPK2 = conditions: read-out: apparent Kd; compound concentrations: 100 nM and 1000 nM (sheet 'Samples'), CATDS: 0.926895955727292; n = 1
# RIPK3 = conditions: read-out: apparent Kd; compound concentrations: 100 nM and 1000 nM (sheet 'Samples'), CATDS: 0.31380158399753799; n = 1
# AKT1 = conditions: read-out: apparent Kd, n = 1
# AKT2 = conditions: read-out: apparent Kd, n = 1
# CSNK1A1 = conditions: read-out: apparent Kd; compound concentrations:100 nM and 1000 nM (sheet 'Samples'); n = 1
# MAP2K2 = conditions: read-out: apparent Kd, n = 1
# MAP3K4 = conditions: read-out: apparent Kd; compound concentrations:100 nM and 1000 nM (sheet 'Samples'); n = 1
# MAPK14 = conditions: read-out: apparent Kd, compound concentrations: 100 nM and 1000 nM (sheet 'Samples'), n = 1
# NCL = conditions: read-out: apparent Kd; compound concentrations:100 nM and 1000 nM (sheet 'Samples'); n = 1
# OPA1 = conditions: read-out: apparent Kd; compound concentrations:100 nM and 1000 nM (sheet 'Samples'); n = 1
# PIM2 = conditions: read-out: apparent Kd; compound concentrations:100 nM and 1000 nM (sheet 'Samples'); n = 1
# PIP4K2C = conditions: read-out: apparent Kd; compound concentrations:100 nM and 1000 nM (sheet 'Samples'); n = 1
# PRKAG2 = conditions: read-out: apparent Kd; compound concentrations:100 nM and 1000 nM (sheet 'Samples'); n = 1
# PYGL = conditions: read-out: apparent Kd, n = 1
# STK16 = conditions: read-out: apparent Kd; compound concentrations:100 nM and 1000 nM (sheet 'Samples'); n = 1
# STK26 = conditions: read-out: apparent Kd; compound concentrations:100 nM and 1000 nM (sheet 'Samples'); n = 1
# CDK6 = conditions: read-out: apparent Kd; compound concentrations: 100 nM and 1000 nM (sheet 'Samples'), CATDS: 5.1522031717759098E-2; n = 1
# FLT3 = conditions: read-out: apparent Kd; compound concentrations: 100 nM and 1000 nM (sheet 'Samples'), CATDS: 6.2638012545430999E-2; n = 1
# HSP90B1 = conditions: read-out: apparent Kd; compound concentrations: 100 nM and 1000 nM (sheet 'Samples'), CATDS: 7.7391071706101697E-2; n = 1
# IARS = conditions: read-out: apparent Kd; compound concentrations: 100 nM and 1000 nM (sheet 'Samples'), CATDS: 5.4756501565327097E-2; n = 1
# MAP2K1 = conditions: read-out: apparent Kd; compound concentrations: 100 nM and 1000 nM (sheet 'Samples'), CATDS: 5.5357684673120397E-2; n = 1
# MAPKAPK2 = conditions: read-out: apparent Kd; compound concentrations: 100 nM and 1000 nM (sheet 'Samples'), CATDS: 5.3693102707434E-2; n = 1
# MDN1 = conditions: read-out: apparent Kd; compound concentrations: 100 nM and 1000 nM (sheet 'Samples'), CATDS: 0.23126444967608101; n = 1
# NNT = conditions: read-out: apparent Kd; compound concentrations: 100 nM and 1000 nM (sheet 'Samples'), CATDS: 4.6645770981233098E-2; n = 1
# NQO1 = conditions: read-out: apparent Kd; compound concentrations: 100 nM and 1000 nM (sheet 'Samples'), CATDS: 6.3403997272240303E-2; n = 1
# RIOK2 = conditions: read-out: apparent Kd; compound concentrations: 100 nM and 1000 nM (sheet 'Samples'), CATDS: 4.9711958169324999E-2; n = 1
# VDAC3 = conditions: read-out: apparent Kd; compound concentrations: 100 nM and 1000 nM (sheet 'Samples'), CATDS: 5.6878291770418803E-2; n = 1
# [1] = compound concentrations:100 nM and 1000 nM (sheet 'Samples')
smiles,measurement,setting,value
COc1ccc2cc(-c3nc(-c4ccccc4C(C)C)[nH]c3-c3ccncc3)ccc2c1 [SB-660566],potency estimated from few doses,"ADRBK1; compound concentrations: 100 nM and 1000 nM (sheet 'Samples'), CATDS: 0.41489344635778702",2070 nM
same,potency estimated from few doses,CLK3,865 nM
CCNCC(Cc1ccccc1)NC(=O)c1cc(Br)c(-c2ccnc3[nH]ccc23)s1.CCNCC(Cc1ccccc1)NC(=O)c1cc(Br)c(-c2ccnc3[nH]ccc23)s1.Cl.Cl (stereo not shown) [GSK1383280A],potency estimated from few doses,"ADRBK1; compound concentrations: 100 nM and 1000 nM (sheet 'Samples'), CATDS: 4.4620595418211097E-2",971 nM
same,potency estimated from few doses,AURKB,888 nM
same,potency estimated from few doses,CDC42BPA,771 nM
same,potency estimated from few doses,CDC42BPB,103 nM
same,potency estimated from few doses,CDC42BPG,38.1 nM
same,potency estimated from few doses,MELK,1780 nM
same,potency estimated from few doses,PKN1,359 nM
same,potency estimated from few doses,PRKACA,24.4 nM
same,potency estimated from few doses,PRKACB,88.6 nM
same,potency estimated from few doses,PRKG1,4.21 nM
same,potency estimated from few doses,PRKX;PRKY,256 nM
same,potency estimated from few doses,ROCK1,33.5 nM
same,potency estimated from few doses,ROCK2,39.8 nM
same,potency estimated from few doses,RPS6KA5,1140 nM
same,potency estimated from few doses,RPS6KB1,617 nM
CC(C)S(=O)(=O)c1ccc2nccc(Nc3ccc4scnc4c3)c2c1 [GSK872],potency estimated from few doses,ADCK3,483 nM
same,potency estimated from few doses,RIPK2,2.51 nM
same,potency estimated from few doses,RIPK3,70.7 nM
Cc1ccc(NC(=O)CC2CC2)cc1-c1ccc(C(=O)NCC2CC2)cc1 [GW796920X],potency estimated from few doses,ADRBK1; [1],1860 nM
same,potency estimated from few doses,AKT1; [1],1770 nM
same,potency estimated from few doses,AKT2; [1],1680 nM
same,potency estimated from few doses,CSNK1A1,2220 nM
same,potency estimated from few doses,MAP2K2; [1],2220 nM
same,potency estimated from few doses,MAP3K4,1800 nM
same,potency estimated from few doses,MAPK14; CATDS: 0.122142095126863,629 nM
same,potency estimated from few doses,NCL,2300 nM
same,potency estimated from few doses,OPA1,1700 nM
same,potency estimated from few doses,PIM2,1740 nM
same,potency estimated from few doses,PIP4K2C,1650 nM
same,potency estimated from few doses,PRKAG2,1310 nM
same,potency estimated from few doses,PYGL; [1],2130 nM
same,potency estimated from few doses,STK16,2170 nM
same,potency estimated from few doses,STK26,1450 nM
Cc1ccc(NC(=O)Nc2cc(C(C)(C)C)nn2-c2ccccc2)cc1 [GSK1014915A],potency estimated from few doses,"ADRBK1; compound concentrations: 100 nM and 1000 nM (sheet 'Samples'), CATDS: 5.8321770731493798E-2",1290 nM
same,potency estimated from few doses,"AKT1; compound concentrations: 100 nM and 1000 nM (sheet 'Samples'), CATDS: 4.8230371724731401E-2",2030 nM
same,potency estimated from few doses,"AKT2; compound concentrations: 100 nM and 1000 nM (sheet 'Samples'), CATDS: 6.0440208262816403E-2",1190 nM
same,potency estimated from few doses,CDK6,1710 nM
same,potency estimated from few doses,FLT3,1110 nM
same,potency estimated from few doses,HSP90B1,749 nM
same,potency estimated from few doses,IARS,1480 nM
same,potency estimated from few doses,MAP2K1,1440 nM
same,potency estimated from few doses,"MAP2K2; compound concentrations: 100 nM and 1000 nM (sheet 'Samples'), CATDS: 6.2527819701534898E-2",1110 nM
same,potency estimated from few doses,MAPK14; CATDS: 6.9601617206552405E-2,906 nM
same,potency estimated from few doses,MAPKAPK2,1550 nM
same,potency estimated from few doses,MDN1,156 nM
same,potency estimated from few doses,NNT,2220 nM
same,potency estimated from few doses,NQO1,1080 nM
same,potency estimated from few doses,"PYGL; compound concentrations: 100 nM and 1000 nM (sheet 'Samples'), CATDS: 4.60061770009558E-2",2310 nM
same,potency estimated from few doses,RIOK2,1870 nM
same,potency estimated from few doses,VDAC3,1360 nM
